In PubChem BioAssay (NCATS) one finds Potency and viability data, which are given here for twelve compounds.

Test [1] can be described thus: Quantitative High-Throughput drug screen in 47 multiple myeloma cell lines against the NCATS MIPE library collection: KMS28PE_JCRB cell viability assay (AID 1918983). Further: nearly all actives have a fitted effect of over 35% in size. A digest of the protocol: (§1)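 Readout: median RLU from CellTiter-Glo after 5 min at room temperature. Preceding step was 48 h drug treatment of 500 cells/well at 37 °C, 5% CO2, with DMSO-only and media-only control wells.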

Test [2] in a line: Quantitative High-Throughput drug screen in 47 multiple myeloma cell lines against the NCATS MIPE library collection: OCIMY5_PLB cell viability assay (AID 1918988). Further: nearly all actives have a fitted effect of over 65% in size. A digest of the protocol: as §1
Test [3] in a line: Quantitative High-Throughput drug screen in 47 multiple myeloma cell lines against the NCATS MIPE library collection: OPM1_PLB cell viability assay (AID 1918989). Further: nearly all actives have a fitted effect of over 40% in size. A digest of the protocol:
as §1

The nature of test [4]: Quantitative High-Throughput drug screen in 47 multiple myeloma cell lines against the NCATS MIPE library collection: XG6_PLB cell viability assay (AID 1919865). Further: nearly all actives have a fitted effect of over 40% in size. A digest of the protocol: as §1
A short description of test [5]: Quantitative High-Throughput drug screen in 47 multiple myeloma cell lines against the NCATS MIPE library collection: XG1_PLB cell viability assay (AID 1919866). Further: nearly all actives have a fitted effect of over 35% in size. A digest of the protocol: as §1
Test [6] can be described thus: Quantitative High-Throughput drug screen in 47 multiple myeloma cell lines against the NCATS MIPE library collection: VP6_DJ cell viability assay (AID 1919867). Further: nearly all actives have a fitted effect of over 40% in size. A digest of the protocol: as §1
Test [7] is described as follows: Quantitative High-Throughput drug screen in 47 multiple myeloma cell lines against the NCATS MIPE library collection: PE2_PLB cell viability assay (AID 1919869). Further: nearly all actives have a fitted effect of over 35% in size. A digest of the protocol: as §1
The nature of test [8]: Quantitative High-Throughput drug screen in 47 multiple myeloma cell lines against the NCATS MIPE library collection: PCM6_Riken cell viability assay (AID 1919870). Further: nearly all actives have a fitted effect of over 30% in size. A digest of the protocol: as §1
A short description of test [9]: Quantitative High-Throughput drug screen in 47 multiple myeloma cell lines against the NCATS MIPE library collection: RPMI8226_ATCC cell viability assay (AID 1919871). Further: nearly all actives have a fitted effect of over 30% in size. A digest of the protocol: as §1
Test [10] can be described thus: Quantitative High-Throughput drug screen in 47 multiple myeloma cell lines against the NCATS MIPE library collection: OPM2_DSMZ cell viability assay (AID 1919872). Further: nearly all actives have a fitted effect of over 30% in size. A digest of the protocol: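 qHTS of the MIPE 4.0 collection: 500 myeloma cells/well, 48 h drug exposure at 37C in 5% CO2, then CellTiter-Glo for 5 min at room temperature before luminescence reading.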

The nature of test [11]: Quantitative High-Throughput drug screen in 47 multiple myeloma cell lines against the NCATS MIPE library collection: KMS28BM_JCRB cell viability assay (AID 1919874). Further: nearly all actives have a fitted effect of over 35% in size. A digest of the protocol:
as §1

Test [12] can be described thus: Quantitative High-Throughput drug screen in 47 multiple myeloma cell lines against the NCATS MIPE library collection: OCIMY7_PLB cell viability assay (AID 1918987). Further: nearly all actives have a fitted effect of over 65% in size. A digest of the protocol:
as §1

Test [13] can be described thus: Quantitative High-Throughput drug screen in 47 multiple myeloma cell lines against the NCATS MIPE library collection: UTMC2_PLB cell viability assay (AID 1919868). Further: nearly all actives have a fitted effect of over 55% in size. A digest of the protocol: as §1
Test [14] can be described thus: Quantitative High-Throughput drug screen in 47 multiple myeloma cell lines against the NCATS MIPE library collection: L363_DSMZ cell viability assay (AID 1918984). Further: nearly all actives have a fitted effect of over 40% in size. A digest of the protocol:
as §1

The nature of test [15]: Quantitative High-Throughput drug screen in 47 multiple myeloma cell lines against the NCATS MIPE library collection: KMS34_JCRB cell viability assay (AID 1918985). Further: nearly all actives have a fitted effect of over 40% in size. A digest of the protocol: as §1
Test [16] is described as follows: Quantitative High-Throughput drug screen in 47 multiple myeloma cell lines against the NCATS MIPE library collection: SKMM1_PLB cell viability assay (AID 1919863). Further: nearly all actives have a fitted effect of over 35% in size. On viability: series mostly up to about 46 µM. Conditions: SKMM1 myeloma viability, CellTiter-Glo ATP, 48 h; viability: hits give low values. A digest of the protocol:
as §1
For orientation: In ATP-based viability assays light output follows the ATP content of the culture.

Test [17] in a line: Quantitative High-Throughput drug screen in 47 multiple myeloma cell lines against the NCATS MIPE library collection: KMS11_JCRBsus cell viability assay (AID 1919873). Further: nearly all actives have a fitted effect of over 50% in size. A digest of the protocol:
as §1

The nature of test [18]: Quantitative High-Throughput drug screen in 47 multiple myeloma cell lines against the NCATS MIPE library collection: U266_ATCC cell viability assay (AID 1919864). Further: nearly all actives have a fitted effect of over 35% in size. A digest of the protocol: as §1

Inconclusive results are not listed. Values without a mark were called inactive. The source made the active and inactive calls. The call rests on the fitted dose curve; in most records, active means well fitted cell-killing curve with a large enough effect; inconclusive means small, poorly fitted or top-dose-only effect, or effect the other way; inactive means no such curve, though single readings can be large or run the other way.
Potency means the concentration at half of the fitted maximal effect.

For the compound `CC1CC2C3CCC4=CC(=O)C=C[C@]4(C)[C@@]3(F)[C@@H](O)C[C@]2(C)[C@@]1(O)C(=O)CO` (stereo partly specified), the Potency was 0.0935 µM (active) in [1]; 2.64 µM (active) in test [2]; 2.35 µM (active) in test [3]; 0.209 µM (active) in test [6]; 118 nM (active) in test [8]; 29.6 nM (active) in [9]. In addition, the Potency result in test [4], in test [5], in [7], in test [10] and in test [11] was “inactive” each time.

In the case of `C[C@@H]1C[C@H]2[C@@H]3CCC4=CC(=O)C=C[C@]4(C)[C@@]3(Cl)[C@@H](O)C[C@]2(C)[C@@]1(OC(=O)c1ccco1)C(=O)CCl`, the Potency in test [12] is 9.35 µM (active); in test [2], 16.6 µM (active); in test [3] it was 10.5 µM (active); in test [4] it was 1.66 µM (active); in test [5], 3.72 µM (active); in [6] it was 2.96 µM (active). Moreover, the Potency is 10.5 µM (active) in test [13]; 5.9 µM (active) in test [7]; 2960 nM (active) in [8]; 23.5 µM (active) in [10]; 29.6 µM (active) in test [11].

As to `CCOC(=O)c1ccc(C#Cc2ccc3c(c2)C(C)(C)CCS3)nc1`, the Potency entry in test [14], in test [15], in test [7], in test [9], in test [10] and in [11] was “inactive” each time. In test [16], the viability is 115%.

With `COc1ccc(C(=O)CC(=O)c2ccc(C(C)(C)C)cc2)cc1`, the Potency was 8.33 µM (active) in test [1]; 6.62 µM (active) in [14]; 3.72 µM (active) in test [12]; 2.64 µM (active) in test [2]; 7.43 µM (active) in [3]; 5.9 µM (active) in test [16]. For the same compound, the Potency in test [4] was 0.743 µM (active); in test [5], 1.66 µM (active); in test [6] it was 2.64 µM (active); in [13] it was 3.72 µM (active); in test [7], 5.26 µM (active); in [11] it was 7.43 µM (active). The Potency result in test [17] is “inactive”.

As to `Cc1oc(=O)oc1CN1CCN(c2cc3c(cc2F)c(=O)c(C(=O)O)c2n3C(C)S2)CC1` (stereo unspecified), the Potency entry in [12], in test [3], in test [18], in test [6], in [8] and in test [9] was “inactive” each time. Besides, the Potency result in test [17] and in test [11] was “inactive” in each case. In test [7], the Potency is 13.2 µM (active).

Turning to `CCn1cc(C(=O)O)c(=O)c2cc(F)c(N3CCNCC3)nc21`, the Potency result in [14], in test [2], in [3], in test [4], in test [5] and in [13] was “inactive” throughout. In addition, the Potency result in test [9], in test [10] and in test [11] was “inactive” in each case. The viability in test [16] is 102%.

Consider `COc1ccc(-c2ccc3cc(C(=O)O)ccc3c2)cc1C12CC3CC(CC(C3)C1)C2`, for which the Potency entry in test [1], in test [15], in [2], in test [5], in [10] and in test [17] was “inactive” in each case. Further, the viability in [16] was 119%. The Potency in test [9] is 833 nM (active).

Take `CC(C)OC(=O)C(C(=O)OC(C)C)=C1SC=CS1`: the Potency result in test [1], in test [14], in [12], in test [4], in [5] and in test [6] was “inactive” throughout. In addition, the Potency entry in test [7], in [10], in [17] and in test [11] was “inactive” each time.

As for `O=c1oc2c(O)c(O)cc3c(=O)oc4c(O)c(O)cc1c4c23`, the Potency result in test [1], in test [3], in test [5], in test [7], in test [8] and in test [10] was “inactive” in each case. Moreover, in test [17], the Potency entry was “inactive”.

Regarding `CNS(=O)(=O)CCc1ccc2[nH]cc(C3CCN(C)CC3)c2c1`, the Potency entry in test [1], in test [8], in test [10], in test [17] and in test [11] was “inactive” each time. For the same compound, the Potency was 23.5 µM (active) in test [14]; 0.332 µM (active) in test [12]; 1.18 µM (active) in test [2]; 5.26 µM (active) in test [3]; 4.18 µM (active) in test [16]; 0.372 µM (active) in test [4]. Besides, the Potency in test [5] was 0.743 µM (active); in test [13], 1.05 µM (active); in test [7] it was 1.66 µM (active).

Take `COC(c1ccccc1)(c1ccccc1)[C@H](Oc1nc(C)cc(C)n1)C(=O)O`: the Potency result in [1], in test [15], in [3], in [18], in test [4] and in [5] was “inactive” throughout. Also, the Potency entry in test [13], in test [7], in [8], in test [9], in [10] and in test [17] was “inactive” each time. Moreover, the Potency result in [11] is “inactive”.

Take `NC1(c2ccc(-c3nc4ccn5c(=O)[nH]nc5c4cc3-c3ccccc3)cc2)CCC1`: the Potency is 6.62 µM (active) in test [1]; 2.64 µM (active) in test [14]; 9.35 µM (active) in [15]; 3.32 µM (active) in test [3]; 7.43 µM (active) in test [16]; 20.9 µM (active) in test [18]. Moreover, the Potency in [4] is 20.9 µM (active); in test [5] it was 20.9 µM (active); in test [6], 1.87 µM (active); in test [13], 1.18 µM (active); in test [9] it was 1050 nM (active); in test [17], 5.26 µM (active). Further, in test [11], the Potency was 9.35 µM (active).

The term viability denotes a read-out of living cells in per cent, often relative to untreated cells.
